The list is not random: actives were taken first. Their share in the collection is about 2.4%.
D2 ag-1: Beta-Arrestin HTS for Positive Allosteric Modulators of the Human D2 Dopamine Receptor: Agonists; DiscoveRx PathHunter D2 beta-arrestin, luminescence, 90 min; 100% = 57 uM dopamine signal; activation, % (no concentration beside the values); AID 624465, 2012; 360,000 tested, 0.084% active; in the data active = activation above about 40%
Target sequence (P14416 whole entry, looked up): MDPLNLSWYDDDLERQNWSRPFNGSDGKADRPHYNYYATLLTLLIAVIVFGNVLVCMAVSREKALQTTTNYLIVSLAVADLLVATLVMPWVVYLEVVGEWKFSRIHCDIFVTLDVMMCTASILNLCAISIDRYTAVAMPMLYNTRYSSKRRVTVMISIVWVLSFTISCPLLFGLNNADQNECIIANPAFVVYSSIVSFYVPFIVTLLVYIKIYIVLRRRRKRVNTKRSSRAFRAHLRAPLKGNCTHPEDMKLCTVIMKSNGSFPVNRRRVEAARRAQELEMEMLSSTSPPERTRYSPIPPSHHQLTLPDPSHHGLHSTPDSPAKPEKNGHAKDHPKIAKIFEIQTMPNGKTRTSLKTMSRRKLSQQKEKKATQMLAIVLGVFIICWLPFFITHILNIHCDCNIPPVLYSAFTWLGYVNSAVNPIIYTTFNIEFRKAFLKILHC
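DiscoveRx PathHunter D2 beta-arrestin cells (2,100/well) attached overnight, then compound-stimulated 90 min at 37 C in HBSS/10 mM HEPES/0.1% Tween-20 buffer; beta-galactosidase complementation read by luminescence after 1 h at ambient temperature. Dopamine 57 uM final (EC100) as control.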
D2 PAM-1: HTS Assay for Positive Allosteric Modulators of the Human D2 Dopamine Receptor: Primary Screen for Potentiators | D(2) dopamine receptor (Homo sapiens), P14416 | HEK293 T-REx D2, calcium flux, EC20 dopamine potentiation | potentiation, % at 10 µM | 340,000 tested, 0.34% active | AID 485347, 2010;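 active = potentiation over 3 SD above the plate norm, cut at about 30% in these data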; note: 0% is about no effect
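Using a no-wash calcium dye in inducible, force-coupled HEK293 Trex cells expressing D2, we tracked fluorescence each second for 180 s after compound, then for 180 s after EC20 dopamine to detect augmented signalling.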
D2 antag: HTS Assay for Allosteric Antagonists of the Human D2 Dopamine Receptor: Primary Screen for Antagonists; D(2) dopamine receptor (Homo sapiens), P14416; HEK293 TREx D2 cells, calcium flux, dopamine EC80; inhibition, % at 10 µM; 340,000 tested, 2% active; in the data active = inhibition above about 30%; inactive = below that, where a call was filed; note: 0% is about no effect
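Calcium flux kinetic readout in an inducible HEK293 TREx D2 line plated overnight at 30 C. After 180 s compound exposure, an EC80 dopamine challenge follows with another 180 s kinetic read to detect antagonism.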
D2 PAM-2: Beta-Arrestin HTS for Positive Allosteric Modulators of the Human D2 Dopamine Receptor: Potentiators; D(2) dopamine receptor (Homo sapiens), P14416; DiscoveRx D2 beta-arrestin cells, luminescence, 90 min; 100% = 57 uM dopamine signal; potentiation, % (no concentration beside the values); 360,000 tested, 0.23% active; in the data active = potentiation above about 50%
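D2 cells co-treated with compound plus 50 nM dopamine (EC20) for 90 min at 37 deg C to detect potentiation. Beta-arrestin recruitment was read as enzyme-fragment luminescence after 1 h at ambient temperature. Full response was set by 57 uM dopamine.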
D2 ag-2: HTS Assay for Allosteric Agonists of the Human D2 Dopamine Receptor: Primary Screen for Agonists. D(2) dopamine receptor (Homo sapiens), P14416. activation, % at 2 µM. 340,000 tested, 0.53% active. HEK293 T-REx D2 cells, calcium flux agonist mode;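 active = activation over 3 SD above normal in the single-dose calcium agonist read, cut at about 30% in these data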; note: 0% is about no effect
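HEK293 Trex D2 cells, tetracycline-induced, o/n 30 C 5% CO2; no-wash Ca dye, RT 30–90 min; 10-cycle baseline, 23 nl cpd added, kinetic Ca read 180 s; agonist hits = positive Ca response.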
Active calls of the source: *; / = not tested or not shown.

SMILES | D2 ag-1 | D2 PAM-1 | D2 antag | D2 PAM-2 | D2 ag-2
CC(=O)OCC(C)n1[nH]c2ccccc2c1=O (configuration not stated) | 11 | / | / | -12 | /
COCC(C)n1c(C)cc(C(=O)COC(=O)/C=C/c2cccc(F)c2)c1C (configuration not stated) | 2 | 53* | 4 | -3 | 0
CCN1CCN(c2cc(N3CCc4ccccc4C3)c(F)cc2[N+](=O)[O-])CC1 | -4 | -22 | 62* | -32 | 1
CN(C)CC(C)(C)CNc1ccc(S(=O)(=O)N2CCCC2)cn1 | 1 | / | / | -2 | /
Cc1nc(-c2cc(C#N)c(=O)[nH]c2C)cs1 | 0 | 0 | 8 | 0 | 1
COc1ccc(NC(=O)CSc2nc(O)c(Cc3ccccc3)c(=O)[nH]2)cc1 | 0 | 13 | 53* | -15 | 0
CC1CCC(NC(=O)c2cc3c(s2)CS(=O)(=O)C3)CC1 (configuration not stated) | -2 | 11 | 41* | -10 | 1
COc1ccc(S(=O)(=O)c2cc(NS(=O)(=O)c3ccc(Cl)cc3)c(C)c(C)c2O)cc1 | / | 10 | / | / | 0
Cc1ccc(S(=O)(=O)N2CCN(C(=O)COC(=O)CNC(=O)c3ccccc3)CC2)c(C)c1 | -3 | 2 | 33* | -1 | 0
Cc1cc(/C=C2\SC(=Nc3ccc(F)cc3)NC2=O)c(C)n1-c1ccc(S(N)(=O)=O)cc1 | -2 | 0 | 38* | -6 | 2
COc1cc(CNC(=O)Nc2nc(C(N)Cc3ccc(Cl)cc3)cs2)cc(OC)c1OC (configuration not stated) | 7 | / | / | 10 | /
CC(O)CNc1nc2c(c(=O)n(Cc3ccc(Br)cc3)c(=O)n2C)n1C (configuration not stated) | 6 | 10 | 4 | 52* | -1
c1ccc(Cc2ccc(OCCN3CCOCC3)cc2)cc1 | 5 | -1 | 11 | -13 | 0
O=C(Nc1cc(S(=O)(=O)N2CCCCC2)ccc1Oc1ccccc1)C1=COCCO1 | 7 | / | / | -5 | /
CCOC(=O)C1CCCN(Cc2ccc(OCC)cc2)C1 (configuration not stated) | -2 | -27 | 28 | -11 | 42*
O=C(CCC1N=C2c3ccccc3N=C(SCc3ccc(F)cc3)N2C1=O)N1CCN(c2ccccc2)CC1 (configuration not stated) | / | 8 | / | / | /
CC(NC(=O)c1ccco1)C(=O)N1CCN(c2ccccc2)CC1 (configuration not stated) | 1 | -11 | -4 | 9 | 1
C/C=C(\C)C(=O)OC1[C@H](OC(C)=O)C2(CO)C(CC1(C)C)C1=CCC3C4(C)CCC(O[C@@H]5O[C@H](C(=O)O)[C@@H](O[C@@H]6O[C@H](CO)[C@@H](O)[C@H](O)[C@H]6O)[C@H](O)[C@H]5O[C@H]5O[C@H](CO)[C@@H](O)[C@H](O)[C@H]5O)[C@](C)(CO)C4CCC3(C)[C@]1(C)C[C@H]2O (some centres not stated) | 41* | / | / | -63 | /
COc1cccc(CN2CCN(Cc3ccc(O)c(OC)c3)CC2CCO)c1 (configuration not stated) | -5 | -8 | 36* | -18 | 1
COc1ccc(NC(c2ccccc2)c2ccncc2)cc1 (configuration not stated) | 5 | 2 | 41* | -1 | 0
Cc1ccc(Cn2nnc3c(=O)[nH]c(C4CCCN(S(=O)(=O)c5ccc(F)cc5)C4)nc32)cc1 (configuration not stated) | -2 | / | -19 | -4 | 0
Cc1cc2c(s1)Nc1ccccc1N=C2N1CCN(C)CC1 | / | / | 77* | / | /
COc1ccc(CNCc2ccco2)cc1OCc1ccccc1 | -5 | 16 | 37* | -28 | -1
Fc1ccccc1CN1CCC(Cc2ccccc2)CC1 | -4 | -2 | 4 | -9 | -2
CCN(C(=O)c1c(-c2ccccc2Cl)noc1C)C1CCCCC1 | -2 | 47* | -12 | -9 | -1
SMILES | D2 ag-1 | D2 PAM-1 | D2 antag | D2 PAM-2 | D2 ag-2
CCCCn1c(=O)c(C(=O)OCC)c(O)c2ccccc21 | 0 | 8 | 38* | 12 | 1
O=C(NNc1nc2c(F)cc(F)cc2s1)C1=COCCO1 | 0 | 2 | 39* | -1 | -1
CC(C)(C)c1ccc(/C=N/NC(=O)c2ccccn2)cc1 | -4 | -14 | 3 | -6 | 1
O=C(Nc1ccc(C(=O)N2CCCCC2)cc1)Nc1cccc(Cl)c1 | -3 | 3 | 17 | -10 | 0
CC(C)c1c(C(=O)N/N=C/c2ccc3c(c2)OCO3)nnn1-c1nonc1N | 2 | 10 | 10 | -3 | 0
COc1ccc(N2CCN(C(=O)CCNS(=O)(=O)c3ccc(Br)s3)CC2)cc1 | -1 | 86* | 3 | -6 | 1
O=C(NNC(=S)Nc1ccccc1)c1ccncc1 | -7 | 31* | -21 | -10 | 0
COc1ccc(CNC(=O)c2cc3cc(C)ccc3n2C)cc1 | / | 13 | / | / | /
CN1C(=O)[C@H]2[C@@H](c3ccc(C(F)(F)F)cc3)N[C@]3(CCCN(CC4CCCCC4)C3=O)[C@H]2C1=O | -7 | / | / | 1 | /
CC(C)Sc1n[nH]c2nc3c(c(=O)n12)C1(CCCC1)Cc1ccccc1-3 | / | -5 | 55* | / | 0
Cc1ccc(C)c(NS(=O)(=O)c2ccc3c(c2)n(C)c(=O)n3C)c1 | / | 16 | / | / | -1
Cc1ccccc1S(=O)(=O)N(CC(O)CN1CCCCC1)c1ccccc1 (configuration not stated) | -1 | -17 | 54* | -12 | 1
CC1C/C(=N/O)C(C)CN1 (configuration not stated) | 2 | 31* | 6 | 9 | 2
C=CCn1c(SCC(=O)Nc2ccc(C(=O)OCC)cc2)nnc1-c1sc(N)nc1C | -9 | 0 | 31* | 23 | 1
O=C(CC[C@H]1O[C@@H](n2cnc3c(NC(=O)c4ccccc4)ncnc32)[C@H](O)[C@@H]1O)N[C@@H](CO)c1ccccc1 | 1 | / | / | 1 | /
Cc1onc(-c2ccccc2)c1CNS(=O)(=O)c1ccccc1[N+](=O)[O-] | 4 | 5 | -16 | 6 | -1
COc1ccccc1CC(NC(C)=O)C(=O)N1CCN(C(=O)c2cccs2)CC1 (configuration not stated) | -2 | -10 | -6 | -7 | 7
O=C(N[C@@H](Cc1ccccc1)C(=O)N1CCN(S(=O)(=O)c2ccc(F)cc2)CC1)c1ccco1 | -2 | -4 | -2 | 4 | 0
COc1ccc(NC(=O)C2CC(=O)N(Cc3ccc(C)cc3)C2)cc1S(=O)(=O)N1CCCCC1 (configuration not stated) | -3 | -11 | 43* | -34 | 0
CCc1nnc2n1N=C(c1ccc(OC)cc1)CS2 | -3 | 4 | 34* | -7 | 0
COc1ccc(CCNC(=O)CCc2c(C)c3cc4c(C)coc4c(C)c3oc2=O)cc1OC | / | 8 | / | / | 1
COc1ccc2cc(-c3nc4ccc(C(=O)O)cc4[nH]3)c(=O)oc2c1 | / | 2 | / | / | 0
CC(=O)N1c2ccc(S(=O)(=O)NCC3CCC(C(=O)Nc4ccc(C)cn4)CC3)cc2CC1C (configuration not stated) | 1 | 34* | -14 | -10 | 0
Cc1cccc[n+]1CC(=O)Nc1ccc([N+](=O)[O-])cc1 | -5 | 8 | -6 | -2 | 0

Bioassay records from PubChem BioAssay.
